# Assay results: PubChem BioAssay (Tox21)
# Values joined by “and” are separate entries in the source; they are usually repeats but may differ in a detail not shown here. Equal values may be shown once. Inconclusive results are not listed. Entries that show only a call come without a potency. A structure can be active in one record and inactive in another. Active and inactive are the calls of the source. Unless noted, calls follow the shape of the dose curve; as a rule, active = well fitted curve in the direction sought with a large enough effect in the repeat runs; inconclusive = weak or mixed curves; inactive = no such curve, though single readings can be large; an effect the other way counts as inactive or inconclusive.
# What was measured:
# [1] = qHTS assay to identify small molecule agonists of H2AX (AID 1224845; active = well fitted activation curve with a large enough effect in the signal ratio in the repeat runs, not every such curve was filed as active; the % refers to the signal ratio)
# How it was run: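 Wild-type CHO-K1 cells plated overnight, then exposed 3 hr at 37C to compounds at 15 concentrations (0.76% DMSO). Lysed, then HTRF anti-pH2AX(S139)-cryptate/anti-H2AX-d2 detection after 24 hr at room temperature; emissions 665 and 620 nm.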
# [2] = qHTS assay to identify small molecule agonists of H2AX - cell viability counter screen (AID 1224847; calls by dose curve; also: top concentration of the series differs between compounds; nearly all actives have a fitted effect of over 30% in size)
# How it was run: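 CHO-K1 cells plated overnight at 37C, then exposed 3 h at 37C to compounds at 15 concentrations (0.76% DMSO final). Viability by CellTiter-Glo luminescence after 30 min at room temperature.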
# [3] = qHTS RealTime-Glo MT Cell Viability Assay in HepG2 cells - 24 hour (AID 1224867); also: nearly all actives have a fitted effect of over 50% in size
# How it was run: (§1)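 Luminescence read-out: viable HepG2 cells reduce a prosubstrate to a NanoLuc substrate, giving a signal proportional to live cell number. Reads taken at 0, 8, 16, 24, 32 and 40 h of compound exposure at 37 C.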
# [4] = A CellTox Green Cytotoxicity Assay to monitor cytotoxicity in HEK293 cells - 0 hour (AID 1224869); also: nearly all actives have a fitted effect of over 50% in size
# How it was run: (§2)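 Dead-cell fluorescence measured kinetically: asymmetric cyanine dye, HEK293, 600 cells/well, 5 h settle, 23 nL cpd/DMSO, 37 C, reads 0–40 h every 8 h.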
# [5] = qHTS RealTime-Glo MT Cell Viability Assay in HepG2 cells - 40 hour (AID 1224870); also: nearly all actives have a fitted effect of over 50% in size
# How it was run: (§3)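 HepG2 cells mixed with RealTime-Glo MT reagents (NanoLuc plus cell-permeant prosubstrate) were seeded at 600 cells/well, incubated 5 h at 37 C/5% CO2, then pinned with compounds in DMSO; nonlytic luminescence tracked viability during 40 h treatment.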
# [6] = A CellTox Green Cytotoxicity Assay to monitor cytotoxicity in HEK293 cells - 40 hour (AID 1224871); also: nearly all actives have a fitted effect of over 45% in size; also: potency is read from the fitted curve at half-maximal effect
# How it was run: as §2
# [7] = qHTS RealTime-Glo MT Cell Viability Assay in HEK293 cells - 16 hour (AID 1224872); also: nearly all actives have a fitted effect of over 50% in size; also: potency is read from the fitted curve at half-maximal effect
# How it was run: (§4)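 Nonlytic real-time viability readout: viable cells convert prosubstrate to NanoLuc substrate, giving luminescence proportional to live cell number. HEK293, 600 cells/well, compound added after 5 h, continuous culture at 37 C.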
# [8] = qHTS RealTime-Glo MT Cell Viability Assay in HepG2 cells - 8 hour (AID 1224873); also: nearly all actives have a fitted effect of over 55% in size
# How it was run: as §3
# [9] = qHTS RealTime-Glo MT Cell Viability Assay in HEK293 cells - 40 hour (AID 1224874); details: RealTime-Glo luminescence; max response: stronger effect = lower value; also: nearly all actives have a fitted effect of over 50% in size; also: potency is read from the fitted curve at half-maximal effect
# How it was run: (§5)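 600 HEK293 cells per well, dispensed already mixed with RealTime-Glo MT reagents. Compound dosing came 5 h later. The same wells were read for luminescence at 0, 8, 16, 24, 32 and 40 h of exposure at 37 C.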
# [10] = A CellTox Green Cytotoxicity Assay to monitor cytotoxicity in HepG2 cells - 16 hour (AID 1224876); also: nearly all actives have a fitted effect of over 45% in size; also: potency is read from the fitted curve at half-maximal effect
# How it was run: (§6)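 First, HepG2 cells (600/well) mixed with reagent were plated; second, after 5 h at 37 C they received compounds via pintool; third, fluorescence was measured at 0 h through 40 h at 8 h intervals.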
# [11] = qHTS RealTime-Glo MT Cell Viability Assay in HepG2 cells - 32 hour (AID 1224877); also: nearly all actives have a fitted effect of over 55% in size; also: potency is read from the fitted curve at half-maximal effect
# How it was run: as §1
# [12] = A CellTox Green Cytotoxicity Assay to monitor cytotoxicity in HepG2 cells - 24 hour (AID 1224878); also: nearly all actives have a fitted effect of over 45% in size; also: potency is read from the fitted curve at half-maximal effect
# How it was run: as §6
# [13] = A CellTox Green Cytotoxicity Assay to monitor cytotoxicity in HepG2 cells - 40 hour (AID 1224879); also: nearly all actives have a fitted effect of over 40% in size; also: potency is read from the fitted curve at half-maximal effect
# How it was run: as §6
# [14] = A CellTox Green Cytotoxicity Assay to monitor cytotoxicity in HEK293 cells - 32 hour (AID 1224881); also: nearly all actives have a fitted effect of over 40% in size; also: potency is read from the fitted curve at half-maximal effect
# How it was run: as §2
# [15] = qHTS assay to identify small molecule agonists of the hypoxia (HIF-1) signaling pathway (AID 1224846; active = well fitted activation curve with a large enough effect in the signal ratio in the repeat runs, not every such curve was filed as active; the % refers to the signal ratio)
# How it was run: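 Agonist mode reporter screen. ME-180 cells stably expressing bla under HRE control received test compounds in DMSO for 17 hrs (37C, 5% CO2), and beta-lactamase activity was then detected with the CCF4-AM FRET substrate.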
# [16] = qHTS RealTime-Glo MT Cell Viability Assay in HEK293 cells - 32 hour (AID 1224868); also: nearly all actives have a fitted effect of over 50% in size; also: potency is read from the fitted curve at half-maximal effect
# How it was run: as §4
# [17] = qHTS assay to identify small molecule antagonists of the estrogen related receptor (ERR) signaling pathway from Tox21 library (AID 1224848); also: nearly all actives have a fitted effect of over 50% in size; also: potency is read from the fitted curve at half-maximal effect
# How it was run: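 First, 2,000 ERR cells per well were plated and held 6 h at 37 C/5% CO2. Next, compounds in DMSO were pinned in and left 18 h at 37 C. Finally, ONE-Glo was added and luminescence read after 30 min at room temperature.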
# [18] = qHTS assay to identify small molecule agonists of the estrogen related receptor (ERR) signaling pathway from Tox21 library (AID 1224849; calls by dose curve; also: nearly all actives have a fitted effect of over 15% in size); details: ERR reporter cell line, ONE-Glo luciferase, 18 h
# How it was run: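 Quantitative HTS in agonist format: NTP ERR cell line, compounds transferred in DMSO after 6 h plating, 18 h incubation at 37 C, ONE-Glo luminescence endpoint.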
# [19] = qHTS RealTime-Glo MT Cell Viability Assay in HEK293 cells - 0 hour (AID 1224880); also: top concentration of the series differs between compounds; nearly all actives have a fitted effect of over 45% in size
# How it was run: as §5
# [20] = A CellTox Green Cytotoxicity Assay to monitor cytotoxicity in HEK293 cells - 24 hour (AID 1224875); also: nearly all actives have a fitted effect of over 45% in size
# How it was run: as §2
smiles,measurement,setting,value
CCn1cc(C(=O)O)c(=O)c2cc3c(cc21)OCO3,Potency,[1],inactive
same,Potency,[2],inactive
same,Potency,[3],inactive
same,Potency,[4],inactive
same,Potency,[5],inactive
same,Potency,[6],inactive
same,Potency,[7],inactive
same,Potency,[8],inactive
same,max response,[9],10.2% (inactive) and 3.68% (inactive)
same,Potency,[10],inactive
same,Potency,[11],inactive
same,Potency,[12],inactive
same,Potency,[13],inactive
same,Potency,[14],inactive
O=C(O)C1=NN(c2ccc(S(=O)(=O)O)cc2)C(=O)C1,outcome,[15],inactive
same,Potency,[2],inactive
same,Potency,[3],inactive
same,Potency,[16],inactive
same,Potency,[4],inactive
same,Potency,[5],inactive
same,Potency,[6],inactive
same,Potency,[7],inactive
same,Potency,[8],inactive
same,max response,[9],6.57% (inactive) and 2.54% (inactive)
same,Potency,[10],inactive
same,Potency,[11],inactive
same,Potency,[12],inactive
same,Potency,[13],inactive
same,Potency,[14],inactive
Nc1nc(N)c2nc(-c3ccccc3)c(N)nc2n1,Potency,[2],inactive
same,Potency,[17],24.6 µM (active) and 21.7 µM (active)
same,"activity change, positive = activation",[18]; at 42.5 µM (top of the series),-33.8% (inactive)
same,"activity change, positive = activation",[18]; at 92.4 µM (top of the series),-44.9% (inactive) and -45.9% (inactive)
same,Potency,[3],inactive
same,Potency,[4],inactive
same,Potency,[5],inactive
same,Potency,[6],inactive
same,Potency,[7],inactive
same,Potency,[8],inactive
same,Potency,[9],24.8 µM (active) and 19.5 µM (active)
same,max response,[9],-27.6% (inactive)
same,Potency,[10],inactive
same,Potency,[11],inactive
same,Potency,[12],54.9 µM (active) and inactive
same,Potency,[13],49.5 µM (active) and 49 µM (active)
same,Potency,[19],inactive
same,Potency,[14],inactive
CC(C)(C)NC[C@H](O)COc1nsnc1N1CCOCC1,Potency,[1],inactive
same,Potency,[2],inactive
same,Potency,[3],inactive
same,Potency,[16],inactive
same,Potency,[4],inactive
same,Potency,[5],inactive
same,Potency,[6],inactive and 3.38 µM (active)
same,Potency,[7],inactive
same,Potency,[8],inactive
same,max response,[9],-0.31% (inactive) and -1.2% (inactive)
same,Potency,[20],inactive
same,Potency,[10],inactive
same,Potency,[11],inactive
same,Potency,[12],inactive
same,Potency,[13],inactive
same,Potency,[14],inactive
CC/C=C(\C(=O)N[C@@H]1C(=O)N2C(C(=O)OCOC(=O)C(C)(C)C)=C(COC(N)=O)CS[C@H]12)c1csc(N)n1,Potency,[1],inactive
same,outcome,[15],inactive
same,Potency,[2],inactive
same,Potency,[3],inactive
same,Potency,[4],inactive
same,Potency,[5],inactive
same,Potency,[6],inactive
same,Potency,[7],inactive
same,Potency,[8],inactive
same,max response,[9],11.8% (inactive) and 8.9% (inactive)
same,Potency,[10],inactive
same,Potency,[11],inactive
same,Potency,[12],inactive
same,Potency,[13],inactive
same,Potency,[19],inactive
same,Potency,[14],inactive
O=c1c(O)c(-c2ccc(O)c(O)c2)oc2cc(O)cc(O)c12,Potency,[3],inactive
same,Potency,[16],inactive
same,Potency,[4],inactive
same,Potency,[5],inactive
same,Potency,[6],inactive
same,Potency,[7],inactive
same,Potency,[8],inactive
same,max response,[9],-22.5% (inactive)
same,Potency,[20],inactive
same,Potency,[10],inactive
same,Potency,[11],inactive
same,Potency,[12],inactive
same,Potency,[13],inactive
same,Potency,[14],inactive
Cc1cc(CC(=O)O)n(C)c1C(=O)c1ccc(Cl)cc1,Potency,[1],inactive
same,outcome,[15],inactive
same,Potency,[2],inactive
same,Potency,[3],inactive
same,Potency,[4],inactive
same,Potency,[5],inactive
same,Potency,[6],inactive
same,Potency,[7],inactive
same,Potency,[8],inactive
same,max response,[9],-0.154% (inactive) and 2.14% (inactive)
same,Potency,[10],inactive
same,Potency,[11],inactive
same,Potency,[12],inactive
same,Potency,[13],inactive
same,Potency,[19],inactive
same,Potency,[14],inactive
CCc1cccc(CC)c1N,Potency,[1],inactive
same,outcome,[15],inactive
same,Potency,[2],inactive
same,Potency,[3],inactive
same,Potency,[4],inactive
same,Potency,[5],inactive
same,Potency,[6],inactive
same,Potency,[7],inactive
same,Potency,[8],inactive
same,max response,[9],1.74% (inactive) and 8.01% (inactive)
same,Potency,[20],inactive
same,Potency,[10],inactive
same,Potency,[11],inactive
same,Potency,[12],inactive
same,Potency,[13],inactive
same,Potency,[14],inactive
Nc1cccc(N)n1,outcome,[15],inactive
same,Potency,[2],inactive
same,Potency,[3],inactive
same,Potency,[16],inactive
same,Potency,[4],inactive
same,Potency,[5],inactive
same,Potency,[6],inactive
same,Potency,[7],inactive
same,Potency,[8],inactive
same,max response,[9],0.328% (inactive) and -0.427% (inactive)
same,Potency,[10],inactive
same,Potency,[11],inactive
same,Potency,[12],inactive
same,Potency,[13],inactive
same,Potency,[19],inactive
same,Potency,[14],inactive
Cc1ncc(CO)c(CO)c1O,Potency,[1],inactive
same,Potency,[2],inactive
same,Potency,[3],inactive
same,Potency,[4],inactive
same,Potency,[5],inactive
same,Potency,[6],inactive
same,Potency,[7],inactive
same,Potency,[8],inactive
same,max response,[9],6.27% (inactive) and -1.31% (inactive) and 5.41% (inactive)
same,Potency,[20],inactive
same,Potency,[10],inactive
same,Potency,[11],inactive
same,Potency,[12],inactive
same,Potency,[13],inactive
same,Potency,[14],inactive
COc1ccc(N)c(OC)c1,outcome,[15],inactive
same,Potency,[2],inactive
same,Potency,[3],inactive
same,Potency,[16],inactive
same,Potency,[4],inactive
same,Potency,[5],inactive
same,Potency,[6],inactive
same,Potency,[7],inactive
same,Potency,[8],inactive
same,max response,[9],-8.13% (inactive) and -8.26% (inactive)
same,Potency,[20],inactive
same,Potency,[10],inactive
same,Potency,[11],inactive
same,Potency,[12],inactive
same,Potency,[13],inactive
same,Potency,[19],inactive
same,Potency,[14],inactive
CCCCC(=O)O,Potency,[1],inactive
same,outcome,[15],inactive
same,Potency,[2],inactive
same,Potency,[3],inactive
same,Potency,[4],inactive
same,Potency,[5],inactive
same,Potency,[6],inactive
same,Potency,[7],inactive
same,Potency,[8],inactive
same,max response,[9],6.05% (inactive) and 6.12% (inactive)
same,Potency,[20],inactive
same,Potency,[10],inactive
same,Potency,[11],inactive
same,Potency,[12],inactive
same,Potency,[13],inactive
same,Potency,[14],inactive
Cc1ccccc1C=O,Potency,[1],inactive
same,outcome,[15],inactive
same,Potency,[2],inactive
same,Potency,[3],inactive
same,Potency,[4],inactive
same,Potency,[5],inactive
same,Potency,[6],inactive
same,Potency,[7],inactive
same,Potency,[8],inactive
same,max response,[9],5.78% (inactive) and -0.406% (inactive)
same,Potency,[20],inactive
same,Potency,[10],inactive
same,Potency,[11],inactive
same,Potency,[12],inactive
same,Potency,[13],inactive
same,Potency,[14],inactive
CC(CN1c2ccccc2Sc2ccccc21)N(C)C (configuration not stated),Potency,[1],inactive
same,Potency,[17],61.8 µM (active) and 68.6 µM (active) and inactive
same,"activity change, positive = activation",[18]; at 42.5 µM (top of the series),-5.06% (inactive)
same,"activity change, positive = activation",[18]; at 92.4 µM (top of the series),-81.8% (inactive) and -69.4% (inactive)
same,Potency,[16],39.3 µM (active) and 43.6 µM (active) and 6.01 µM (active)
same,Potency,[4],inactive
same,Potency,[5],inactive
same,Potency,[6],54.9 µM (active) and inactive
same,Potency,[7],39.3 µM (active) and 30.9 µM (active)
same,Potency,[8],inactive
same,Potency,[9],39.3 µM (active) and 43.6 µM (active) and 6.01 µM (active)
same,Potency,[10],inactive and 43.6 µM (active)
same,Potency,[11],inactive and 49 µM (active)
same,Potency,[12],49 µM (active) and 23.9 µM (active)
same,Potency,[13],55.5 µM (active) and 49 µM (active) and 23.9 µM (active)
same,Potency,[19],inactive
same,Potency,[14],54.9 µM (active) and inactive
